# In all, about 2,300 compounds were measured (“relative growth”: median about 1, lowest 2% from about 0.046 on). A selection follows.
# Tested on: E. coli BW25113
# Assay: relative growth (fraction of control); higher = less inhibition
# Conditions: 50 µM
row,Structure (SMILES),relative growth
1,CNCC(O)c1ccc(O)c(O)c1.O=C(O)C(O)C(O)C(=O)O (stereo unspecified),1.17
2,CCOC(=O)C(CCc1ccccc1)NC(C)C(=O)N1CCCC1C(=O)O.O=C(O)C=CC(=O)O (stereo unspecified),1.07
3,COCCCOc1cc(CC(CC(N)C(O)CC(C(=O)NCC(C)(C)C(N)=O)C(C)C)C(C)C)ccc1OC.O=C(O)C=CC(=O)O (stereo unspecified),0.978
4,C#CCCCCCCCCCCCC(O)CC(O)CO.C=CCCCCCCCCCCCC(O)CC(O)CO (stereo unspecified),0.979
5,COc1ccc(CN(CCN(C)C)c2ccccn2)cc1.O=C(O)C=CC(=O)O,1.09
6,CN1CCC(=C2c3ccccc3CCc3sccc32)CC1.O=C(O)CC(O)C(=O)O,1.07
7,CC(C)=CCCC(C)C1CCC2(C)C3=C(CCC12C)C1(C)CCC(O)C(C)(C)C1CC3 (stereo unspecified),0.918
8,CCC1OC(=O)C(C)C(OC2CC(C)(OC)C(O)C(C)O2)C(C)C(OC2OC(C)CC(N(C)C)C2O)C(C)(O)CC(C)C(=O)C(C)C(O)C1(C)O (stereo unspecified),0.394
9,C[N+]1(CCCCC[N+]2(C)CCCC2)CCCC1.O=C([O-])C(O)C(O)C(=O)O.O=C([O-])C(O)C(O)C(=O)O,0.992
10,OCC(O)C(O)C(O)CO (stereo unspecified),0.987
11,CN(C)CCOC(C)(c1ccccc1)c1ccccn1.O=C(O)CCC(=O)O (stereo unspecified),0.787
12,CN(C)CCC(c1ccccc1)c1ccccn1.O=C(O)C=CC(=O)O (stereo unspecified),0.966
13,O=c1ccc2ccccc2o1,1.09
14,CN(C)CCOC(c1ccc(Cl)cc1)c1ccccn1.O=C(O)C=CC(=O)O (stereo unspecified),0.986
15,NC(CO)(CO)CO.O=C(c1ccccc1)c1ccc2n1CCC2C(=O)O (stereo unspecified),0.914
16,CCN(CC)CCc1nc(-c2ccccc2)no1.O=C(O)CC(O)(CC(=O)O)C(=O)O,0.968
17,CC(C)NCC(O)COc1ccc(COCCOC(C)C)cc1.O=C(O)C=CC(=O)O (stereo unspecified),1.04
18,CN1CCCC1CCOC(C)(c1ccccc1)c1ccc(Cl)cc1.O=C(O)C=CC(=O)O (stereo unspecified),1.01
19,CN1CCCC1c1cccnc1.O=C(O)C(O)C(O)C(=O)O.O=C(O)C(O)C(O)C(=O)O (stereo unspecified),1.14
20,C[N+](C)(C)CCO.Cn1c(=O)c2[n-]cnc2n(C)c1=O,1.06
21,CN(C)CCOc1ccc(C(=C(CCCl)c2ccccc2)c2ccccc2)cc1.O=C(O)CC(O)(CC(=O)O)C(=O)O,0.722
22,Cc1c(OCC(F)(F)F)ccnc1CS(=O)c1nc2ccccc2[nH]1 (stereo unspecified),1.01
23,NCC(O)c1ccc(O)c(O)c1.O=C(O)C(O)C(O)C(=O)O (stereo unspecified),1.12
24,CN(C)CCC(c1ccc(Br)cc1)c1ccccn1.O=C(O)C=CC(=O)O (stereo unspecified),1.04
25,COc1ccc2c3c1OC1CC(O)C=CC31CCN(C)C2 (stereo unspecified),0.936
26,CN1CCCN=C1C=Cc1cccc(O)c1.O=C(O)c1cc2ccccc2c(Cc2c(O)c(C(=O)O)cc3ccccc23)c1O,1.1
